In PubChem BioAssay AID651558 (National Center for Advancing Translational Sciences (NCATS), 2012):
In all, about 1,200 compounds went through this assay and about 480 (40%) were called active. Another 29% or so got no clear call; they are omitted. This is one part of the list. Values without a mark were called inactive. Calls come from the whole dose curve; as a rule, active = well fitted inhibition curve with a large enough effect; inconclusive = small, poorly fitted or top-dose-only effect; inactive = no such curve, though single readings can be large or run the other way.

Assay: qHTS Assay to Find Inhibitors of Chronic Active B-Cell Receptor Signaling: Hit Validation in Primary Screen; note: nearly all actives have a fitted effect of over 75% in size
Settings: ABC-DLBCL IkB-luc/CBR ratio luminescence, 4 h; series mostly up to 46.1 µM; activity change, negative = inhibition: at the top concentration
How it was run: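 Concentration series (3 nM to 46 uM) tested on TMD8 cells induced with doxycycline for 4 h. Filter-corrected green (IkBa fusion) over red (unfused) luciferase signal; Data were normalised to 10 uM MG-132 and untreated cell wells.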
% is set by controls: 0 for no effect and ±100 for the full control effect; potency is the fitted concentration of half-maximal effect.

Row | SMILES | Potency | activity change, negative = inhibition [%]
1 | COc1ccc(/C(C)=N/Nc2ccc(C(=O)O)cc2)cc1OC | 23.1 nM (active) | 
2 | CCN(C(=O)c1cnc(NC(C)C)cc1C(F)(F)F)c1ccc(Cl)cc1Cl |  | -22.7
3 | Cc1[nH][nH]c(=O)c1C(c1c(C)[nH][nH]c1=O)c1cn(Cc2ccc(F)cc2)c2ccccc12 | 14600 nM (active) | 
4 | CC1CCCCN1C(=S)NC(=O)c1cccs1 (configuration not stated) |  | -6.25
5 | CCOc1cc(NC(=O)CCl)c(OCC)cc1NC(=O)CCl | 5800 nM (active) | 
6 | CCOC(=O)c1c(C)c(C(=O)OCC)n(C)c1C | 6510 nM (active) | 
7 | Cc1ccccc1NCC(=O)c1ccc(Br)cc1 |  | -0.682
8 | N#C/C(=C\c1ccc(Cl)cc1)c1nc2ccccc2o1 |  | -4.33
9 | CCCC1=Nc2cc(C(=O)NCCCOC(C)C)ccc2Sc2ccccc21 | 20600 nM (active) | 
10 | Fc1ccc(/C=N/NC(=S)Nc2cccnc2)cc1 |  | -9.27
11 | COc1ccc(-c2cccc(-c3cc(=O)oc4cc(OC)cc(OC)c34)c2)cc1 | 1160 nM (active) | 
12 | CCCC1=Nc2cc(C(=O)NCCCOCC)ccc2Sc2ccccc21 | 1030 nM (active) | 
13 | CCOc1ccc(NC(=S)N(CCc2c(C)[nH]c3ccccc23)Cc2cccnc2)cc1 |  | -24
14 | COc1cc(OC)c2c(-c3cccc(-c4ccc(OC)c(F)c4)c3)cc(=O)oc2c1 | 1160 nM (active) | 
15 | Cc1nn(-c2ccccc2)c(C)c1/C=N/NC(=O)c1cc(-c2cccs2)[nH]n1 | 3260 nM (active) | 
16 | CC(/C=C/c1ccccc1)=N\NC(N)=S |  | -5.71
17 | CCc1nnc(NC(=S)Nc2ccccc2)s1 | 651 nM (active) | 
18 | COc1cc(OC)c2c(-c3cccc(-c4ccc(NC(C)=O)cc4)c3)cc(=O)oc2c1 | 2590 nM (active) | 
19 | Cc1cc(Cl)n2c(nc3ccccc32)c1C#N | 1840 nM (active) | 
20 | Cc1ccc(NC(=O)/C=C/c2ccco2)nc1 | 1160 nM (active) | 
21 | Cc1nn(-c2ccccc2)c(C)c1/C=N/NC(=O)c1cc(-c2ccccc2)n[nH]1 | 2310 nM (active) | 
22 | CCC1=Nc2cc(C(=O)NCCCOC)ccc2Sc2ccccc21 | 2060 nM (active) | 
23 | Cc1cc(C)c2nc3sc(C(=O)N4CCOCC4)c(N)c3cc2c1 | 1460 nM (active) | 

Row | SMILES | Potency | activity change, negative = inhibition [%]
24 | COc1c(Cl)cc(C(=O)NN)cc1Cl |  | -0.709
25 | COc1cc(OC)c2c(-c3cccc(-c4ccc(O)cc4)c3)cc(=O)oc2c1 | 2590 nM (active) | 
26 | CCOCCCNC(=O)c1ccc2c(c1)N=C(CC)c1cc(Br)ccc1S2 | 259 nM (active) | 
27 | CC(C)NC(=S)N=Nc1c(O)[nH]c2ccc([N+](=O)[O-])cc12 |  | -7.83
28 | CCOc1cc(CNc2ccc3c(c2)OCCO3)cc(Br)c1OCC | 5170 nM (active) | 
29 | O=[N+]([O-])c1cc(Cl)c2cccnc2c1O |  | -5.39
30 | Cc1ccc(C)c(NC(=S)N=Nc2c(O)n(C)c3ccc(S(=O)(=O)N4CCOCC4)cc23)c1 |  | 35.1
31 | COc1ccc(-c2cc(C(=O)NN)[nH]n2)cc1OC |  | -13.1
32 | Cc1ccc(/C=N/NC(=O)c2n[nH]c3c2CCCC3)cc1 | 206 nM (active) | 
33 | Cc1cccc(C(=O)N[C@H](C(=O)Nc2nc3ccccc3[nH]2)C(C)C)c1 | 3260 nM (active) | 
34 | O=c1cnnc(N/N=C/C2CC=CCC2)[nH]1 (configuration not stated) |  | -5.08
35 | O=C(CSc1cccc[n+]1[O-])c1ccccc1Br |  | -17.2
36 | Cc1cc(=O)oc2cc(OCC3CC(c4ccccc4Cl)=NO3)ccc12 (configuration not stated) | 2590 nM (active) | 
37 | COc1ccc(-c2cc(C(=O)N/N=C(\C)c3cccnc3)c3ccccc3n2)cc1 |  | 32
38 | COc1cc(OC)c2c(-c3cccc(-c4cccc(N)c4)c3)cc(=O)oc2c1 | 6510 nM (active) | 
39 | Cc1ccc(NC(=S)NNC(=S)Nc2ccc(C)cc2C)cc1 | 1840 nM (active) | 
40 | O=C1NC(=Nc2ccc(O)cc2)S/C1=C\C=C\c1ccco1 | 2910 nM (active) | 
41 | O=C(COc1ccc(Oc2ccccc2)cc1)NCc1cn2ccccc2n1 | 11600 nM (active) | 
42 | Cc1nc2c(-c3ccccc3)c[nH]n2c(=O)c1Cc1ccccc1 |  | 1.91
43 | Cc1c(C(=O)Oc2cccc3cccnc23)oc2ccccc12 |  | -1.8
44 | COc1cc(OC)c2c(-c3cccc(-c4sccc4C(C)=O)c3)cc(=O)oc2c1 | 5170 nM (active) | 
45 | O=C(COc1ccccc1-c1ccccc1)NN=C1CCCC1 |  | -6.57
46 | O=C(Oc1ccc2ccc(OC(=O)N3CCOCC3)cc2c1)N1CCOCC1 |  | -7.41

Row | SMILES | Potency | activity change, negative = inhibition [%]
47 | N#Cc1cccc2c1-c1ccccc1/C2=N/NC(N)=S |  | 126
48 | O=C(N/N=C/c1ccc(Cl)cc1)c1n[nH]c2c1CCCC2 | 2060 nM (active) | 
49 | O=[N+]([O-])c1ccc(O)c2ncccc12 |  | -14.7
50 | Cc1noc(C)c1CSc1ccc2ccccc2n1 |  | 23.1
51 | Cc1cccc(NC(=O)c2ccc(C(=O)Nc3cccc(C)c3)nc2)c1 | 10300 nM (active) | 
52 | COc1ccc(C(=O)N[C@H](C(=O)Nc2nc3ccccc3[nH]2)C(C)C)cc1 | 5800 nM (active) | 
53 | CCCC(=O)O[C@]1(C(=O)CO)CC[C@H]2[C@@H]3CCC4=CC(=O)CC[C@]4(C)[C@H]3[C@@H](O)C[C@@]21C |  | -35.5
54 | COc1cc(OC)cc(C(=O)N[C@H](C(=O)Nc2nc3ccccc3[nH]2)C(C)C)c1 | 1840 nM (active) | 
55 | Cc1ccc(-c2cc(C(=O)N/N=C/c3c(C)nn(-c4ccccc4)c3C)[nH]n2)cc1 | 2310 nM (active) | 
56 | COc1ccccc1C1=NOC(COc2ccc3c(C)cc(=O)oc3c2)C1 (configuration not stated) | 8200 nM (active) | 
57 | CCCc1nnc(NC(=O)CCC(=O)NCCc2ccc(OC)c(OC)c2)s1 |  | -8.23
58 | COc1cc(OC)c2c(-c3cccc(-c4ccc(N(C)C)cc4)c3)cc(=O)oc2c1 | 2060 nM (active) | 
59 | Cn1cccc1/C=C1\SC(=Nc2ccc(O)cc2)NC1=O | 1030 nM (active) | 
60 | CCOc1c(Br)cc(CNc2ccc3c(c2)OCCO3)cc1OC | 10300 nM (active) | 
61 | O=C(/C=C\c1ccccc1)Oc1cccc2cccnc12 |  | 71.2
62 | CCCCC(=O)NC(=S)Nc1nnn(CCC)n1 |  | 35.1
63 | CC(C)(C)NNC(=S)Nc1cccc(C(F)(F)F)c1 |  | -1.75
64 | O=C(N/N=C/c1ccc(Cl)cc1)c1sccc1OCc1ccc(F)cc1 | 5170 nM (active) | 
65 | CSc1nc(SCC(=O)NCc2ccco2)c2c3c(sc2n1)COC(C)(C)C3 | 20600 nM (active) | 
66 | CCCc1nnc(NC(=S)Nc2ccccc2)s1 | 164 nM (active) | 
67 | CCc1ccc(NC(=O)CSc2nc(=O)n(CCCN3CCOCC3)c3c2CCCC3)cc1 |  | -11.2
